Screens deposited in PubChem by National Center for Advancing Translational Sciences (NCATS).
GAA glycogen – alters human alpha-glucosidase cleavage of glycogen | 300,000 tested, 0.38% active | recombinant GAA, glycogen substrate, Amplex Red glucose oxidase fluorescence | Potency, µM (series often up to 76.4 µM), without a hit: at the highest dose activity change, negative = inhibition, most hits filed as inhibitors | P10253 | AID 2100;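 further: potency means the concentration at half of the fitted maximal effect; 0% = full enzyme reaction and -100% = no-enzyme basal signal; the screen sought inhibitors and activators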
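Recombinant human alpha-glucosidase (4 nM final) hydrolysed bovine liver glycogen (30 ug) for 40 min at 37 C in pH 5.0 citrate/phosphate with 0.01% Tween-20. Released glucose detected by glucose oxidase/Amplex Red, Ex 573/Em 610 nm. Compounds up to 77 uM; AC50 from Hill fits.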
aGlu spleen mod – inhibitors or activators of human alpha-glucosidase in spleen homogenate; human spleen homogenate, 4-MU-alpha-glucoside fluorescence; Potency, µM (highest dose often 79.9 µM), inactives show at the top dose activity change, negative = inhibition, hits mostly inhibitors; 240,000 tested, 0.006% active; P10253;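 further: potency means the concentration at half of the fitted maximal effect; 0% = enzyme with vehicle and -100% = no enzyme basal signal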
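Human spleen homogenate (1 ug) with 4-methylumbelliferyl-alpha-D-glucopyranoside (1 mM final) in 50 mM citrate/phosphate pH 5.0, 0.01% Tween-20; 40 min at 37 C. Stopped at pH 10; 4-MU fluorescence Ex 365/Em 440 nm; AC50 by Hill fit.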
GLA spleen mod – inhibitors or activators of human alpha-galactosidase in spleen homogenate; human spleen homogenate, 4MU-alpha-Gal fluorescence, 40 min; Potency, µM (titrated, usually from 80 µM), for inactives: at the top dose activity change, negative = inhibition, actives largely listed as inhibitors; 240,000 tested, 0.008% active; AID 2107;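 further: potency means the concentration at half of the fitted maximal effect; 0% = enzyme with vehicle and -100% = no enzyme basal signal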
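Human spleen homogenate (1 ug) was the enzyme source, with 4-methylumbelliferyl-alpha-D-galactopyranoside (1 mM final) in pH 5.0 citrate buffer with 0.01% Tween-20. Compounds were titrated; after 40 min at 37C, NaOH/glycine stop, 4-MU fluorescence read; AC50 from Hill fits.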
GLA inh pH 4.5 – blocks human alpha-galactosidase A at pH 4.5. purified enzyme, 4-MU-alpha-Gal fluorescence, pH 4.5. 230,000 tested, under 10 active. activity change, negative = inhibition, % at 105 µM. P06280;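 further: 0% = full activity with enzyme and -100% = basal without enzyme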
Target sequence (P06280 whole entry, looked up): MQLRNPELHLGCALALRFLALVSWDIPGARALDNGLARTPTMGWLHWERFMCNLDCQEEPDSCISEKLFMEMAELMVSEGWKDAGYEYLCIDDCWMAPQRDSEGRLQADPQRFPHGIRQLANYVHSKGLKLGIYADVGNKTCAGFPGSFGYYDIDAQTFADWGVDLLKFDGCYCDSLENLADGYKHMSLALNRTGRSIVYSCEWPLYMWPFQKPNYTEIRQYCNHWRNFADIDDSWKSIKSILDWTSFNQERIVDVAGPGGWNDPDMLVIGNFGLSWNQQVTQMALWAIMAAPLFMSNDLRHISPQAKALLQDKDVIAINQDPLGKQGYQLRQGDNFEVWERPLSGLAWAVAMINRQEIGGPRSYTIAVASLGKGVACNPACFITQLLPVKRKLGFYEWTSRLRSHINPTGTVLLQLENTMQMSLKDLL
GAA inh – blocks human lysosomal alpha-glucosidase; P10253; purified human GAA, 4-MU-alpha-glucoside fluorescence; Potency, µM (titrated, usually from 76.9 µM), for the others: at the highest dose activity change, negative = inhibition, usual class: inhibitors; 200,000 tested, 0.005% active;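 further: potency means the concentration at half of the fitted maximal effect; plate controls were uninhibited enzyme wells for no effect and no-enzyme background for full effect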
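Human enzyme at 4 nM with 400 uM 4-methylumbelliferyl-alpha-D-pyranoside, citrate/phosphate buffer pH 5.0, 0.005% Tween-20, 20 min at room temperature. Compounds up to 77 uM. 4-MU fluorescence (Ex 365/Em 440) read after NaOH/glycine stop; AC50 from Hill fit.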
N370S GC – inhibits or activates N370S mutant glucocerebrosidase. Potency, µM (doses to about 59.4 µM), inactives show top-dose activity change, negative = inhibition, actives largely listed as inhibitors. N370S GC spleen homogenate, 4MU-glucoside fluorescence. 330,000 tested, 0.092% active;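 further: potency means the concentration at half of the fitted maximal effect; 0% = full enzyme activity and -100% = no enzyme basal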
The depositor's hits bear a star; [ ] = remark or other dose. Shown are actives, neighbours in structure and some others; about 0.43% of the full set was active somewhere. The call rests on the fitted dose curve; in most records, active means well fitted curve in the direction sought with a large enough effect; inconclusive means small, poorly fitted or top-dose-only effect, or another doubt; inactive means no such curve, though single readings can be large; an effect the other way counts as inactive or inconclusive.

`COC(=O)c1ccc(NC(=S)Nc2ccc(O)cc2)cc1` gave GAA glycogen 7.9µM*, aGlu spleen mod 7%, GLA spleen mod 3%, GLA inh pH 4.5 -8, GAA inh 4% and N370S GC -16%.
`O=C1C2C3C=CC(CC3)C2C(=O)N1/N=C/c1ccc(O)c(O)c1` (centres undefined) gave GAA glycogen 7.1µM*, aGlu spleen mod -4%, GLA spleen mod -1%, GLA inh pH 4.5 -3, GAA inh -1% and N370S GC 0%.
`Cc1cc(O)c(C(C)C)cc1N=C1CSC(=O)N1` gave GAA glycogen 18µM*, aGlu spleen mod 8%, GLA spleen mod 5%, GLA inh pH 4.5 -6, GAA inh 5% and N370S GC 2%.
O=C(CN1C(=O)c2ccccc2S1(=O)=O)c1ccc(O)c(O)c1 was read as GAA glycogen 14µM*, aGlu spleen mod 0%, GLA spleen mod -2%, GLA inh pH 4.5 3 and N370S GC -6%.
For N#C/C(=C\c1cc(O)c(O)c(O)c1)C(N)=O the results were GAA glycogen 5µM*, aGlu spleen mod inconclusive, GLA spleen mod -30%, GLA inh pH 4.5 -11 and N370S GC -22%.
Screening CCCCCCC1(C)NC(=S)N(c2ccccc2)N1 (centres undefined) returned GAA glycogen inconclusive, aGlu spleen mod -6%, GLA spleen mod -8%, GLA inh pH 4.5 4, GAA inh -4% and N370S GC 9%.
For Cc1[nH]c2ccccc2c1C(O)CN1CCN(c2cccc(C(F)(F)F)c2)CC1 (centres undefined) the results were GAA glycogen -17%, aGlu spleen mod -6%, GLA spleen mod 28µM*, GLA inh pH 4.5 inconclusive, GAA inh inconclusive and N370S GC inconclusive.
Screening Cc1cccc(N2C(=O)C(Cl)=C(Nc3c(C)n(C)n(-c4ccccc4)c3=O)C2=O)c1C returned GAA glycogen inconclusive, aGlu spleen mod -11%, GLA spleen mod -26%, GLA inh pH 4.5 -8, GAA inh 1% and N370S GC -1%.
`O=C(CN1C(=O)CCC1=O)NNc1ccc2ccccc2c1` gave GAA glycogen 11µM*, aGlu spleen mod 5%, GLA spleen mod -9%, GLA inh pH 4.5 6, GAA inh 6% and N370S GC -16%.
Screening CCC1CN(S(=O)(=O)c2ccc3c(c2)NC(=O)CC(=O)N3)c2cc(Cl)ccc2O1 (centres undefined) returned GAA glycogen -9%[76.3 µM] and N370S GC 1.6µM*.
For O=[N+]([O-])/C(=C\Nc1ccccc1Cl)S(=O)(=O)c1ccccc1 the results were GAA glycogen -11%, aGlu spleen mod -6%, GLA spleen mod 14%, GLA inh pH 4.5 9, GAA inh 6% and N370S GC 16%.
Screening CCCC[C@H](NC(=O)[C@H](CO)NC(=O)[C@H](Cc1ccc(O)cc1)NC(=O)[C@H](CO)NC(C)=O)C(=O)N[C@@H](CCC(=O)O)C(=O)N[C@@H](Cc1cnc[nH]1)C(=O)N[C@H](Cc1ccccc1)C(=O)N[C@@H](CCCNC(=N)N)C(=O)N[C@@H](Cc1c[nH]c2ccccc12)C(=O)NCC(=O)N[C@@H](CCCCN)C(=O)N1CCC[C@H]1C(=O)N[C@H](C(N)=O)C(C)C returned aGlu spleen mod 10%, GLA spleen mod 3% and N370S GC 0%.
Screening O=C(NC1CCCCC1)c1ccc(CSc2nc3ccncc3n2Cc2ccccc2)cc1 returned GAA glycogen 14%[76.3 µM].
Screening Cc1ccc(Cl)cc1 returned aGlu spleen mod 2%, GLA spleen mod 6% and N370S GC -4%.
Screening Cc1cc(O)ccc1N=Cc1c(C(F)(F)F)[nH][nH]c1=O returned GAA glycogen 22µM*, aGlu spleen mod 3%, GLA spleen mod -2%, GLA inh pH 4.5 3, GAA inh -11% and N370S GC -5%.
For Cc1ccc(-n2nc3c(=O)n(CCCC(=O)NCc4ccc(C)o4)nc(C)c3c2C)cc1 the results were N370S GC -3%.
`C/C(CC(=O)Nc1ccc(C)c(Cl)c1)=N\NC(=O)c1ccncc1` gave GAA glycogen -23%, GLA spleen mod -2%, GLA inh pH 4.5 -7, GAA inh -4% and N370S GC -12%.
`COc1ccc(Nc2nc(-c3ccccc3)nc3ccccc23)cc1` gave GAA glycogen -13% and N370S GC inconclusive.
Screening COc1ccc(COC(=O)N/N=C2/C[C@@H](O)[C@@H](O)[C@@H]3[C@@H]4C(=O)N(C(C)(C)C)C(=O)[C@H]4CC[C@@H]23)cc1 returned aGlu spleen mod -3%[17.4 µM], GLA spleen mod 0%[17.5 µM] and N370S GC -12%[12.8 µM].
For Cc1ccc(-c2nc3ncccn3c2NC2CCCC2)o1 the results were GAA glycogen 14µM*, aGlu spleen mod -3%, GLA spleen mod 6%, GLA inh pH 4.5 -7, GAA inh 5% and N370S GC -4%.
Screening NC12CCc3c(no[n+]3[O-])C1(O)CC(c1ccccc1)=[N+]2[O-] (centres undefined) returned GAA glycogen -2%, aGlu spleen mod -8%, GLA spleen mod -6%, GLA inh pH 4.5 -2, GAA inh -5% and N370S GC 19%.
`COc1ccc(C2c3sc(=O)[nH]c3SCC2C(N)=O)cc1` (centres undefined) gave GAA glycogen inconclusive, aGlu spleen mod 8%, GLA spleen mod 5%, GLA inh pH 4.5 -3 and N370S GC -3%.
Screening Oc1ccc(Nc2nc(-c3cccnc3)cs2)cc1 returned GAA glycogen 18µM* and N370S GC 7%.
COc1cc(-c2nc3ccc(C)cn3c2Nc2ccc3c(c2)OCCO3)ccc1O was read as GAA glycogen 0%, aGlu spleen mod -1%, GLA spleen mod -1%, GLA inh pH 4.5 -5, GAA inh inconclusive and N370S GC inconclusive.
Screening Cc1ccc(C(=O)NNc2cc(N3CCCC3)nc(N3CCCC3)n2)cc1 returned GAA glycogen 28µM*, aGlu spleen mod 0%, GLA spleen mod 11%, GLA inh pH 4.5 6, GAA inh 6% and N370S GC -1%.
`N#C/C(=C\c1ccc(O)c(O)c1)S(=O)(=O)c1ccccc1` gave GAA glycogen 7.1µM*, aGlu spleen mod -7%, GLA spleen mod 3%, GLA inh pH 4.5 -22, GAA inh -7% and N370S GC -17%.
CCCc1cc(=O)[nH]c(Nc2ccc(O)cc2C)n1 was read as GAA glycogen 10µM*.
`CC(=O)Cc1cc(O)c2ccccc2c1OC(=O)c1ccccc1` gave GAA glycogen 8.9µM*, aGlu spleen mod -8%, GLA spleen mod 7%, GLA inh pH 4.5 -18, GAA inh inconclusive and N370S GC -28%.
